PKM2 activator – PKM2 (human) enzyme activation. P14618. purified PKM2, Kinase-Glo ATP luminescence, activation; response scale: 0% is enzyme alone, no compound. Potency, µM (top dose mostly 57.5 µM), most hits filed as activators. hit rate 0.34% among 260,000; further: nearly all actives have a fitted effect of over 55% in size
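Purified hPK-M2 (>95% pure) converted ADP (0.1 mM final) to ATP with 0.5 mM PEP in 50 mM imidazole pH7.2, KCl, MgCl2, Tween 20, BSA; 1 h at room temperature. ATP detected by Kinase-Glo luminescence.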
IL-2 act – IL-2 activation. IL-2 activation reporter assay, cell-based qHTS; stimulated with anti-CD3/CD4/CD28 beads; in transgenic mouse T cells. activation, % (series mostly up to about 46 µM). hit rate 0.065% among 360,000. AID 652025; in the data active means activation above about 50%; inconclusive means mostly about 30% to 49%
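Readout: EGFP and DsRed signals by fluorescent plate cytometry. Unstimulated transgenic mouse T cells received compound 60 min before antibody-bead stimulation, then incubated 18 h at 37 degrees C.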
a7 integrin act – integrin-mediated muscular dystrophy alleviation activation; alpha7betagal myoblasts, beta-gal FDG fluorescence, 48 h; AID 624291; hit rate 0.064% among 350,000; Potency, µM (highest dose often 38.3 µM), actives largely listed as activators; further: nearly all actives have a fitted effect of over 60% in size
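Alpha7betagal+/- myoblasts (passage 13) were plated 16-24 hr, then exposed to compounds (1:260 dilution of DMSO stock) for 48 hours at 37C. After MPER lysis, β-galactosidase reporter activity was read as FDG fluorescence (ex 480/em 540) after 30 minutes.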
USP2a inh – USP2a (human) protease inhibition; O75604; USP2 core, Ub-CHOP2 coupled fluorogenic reporter, 485/531; Potency, µM (titrated, usually from 38.3 µM), actives largely listed as inhibitors; hit rate 0.01% among 330,000; AID 463254
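Deubiquitinase activity read as fluorescence (485/531 nm) after Ub-CHOP2 cleavage activates the enterokinase reporter on its substrate; USP2 core 10nM, Ub-CHOP2 and substrate 25nM each, 30min compound preincubation then 60min RT; data normalized to NEM, curves fitted.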
ClpP mod – qHTS Assay for Activators of ClpP. purified B. subtilis ClpP, FRET peptide cleavage, 20 min. Potency, µM (doses to about 57.5 µM). hit rate 1.9% among 340,000. AID 651965, 2013; active means well fitted falling curve with a large enough effect; inconclusive means small, poorly fitted or top-dose-only effect; inactive means no such curve, though single readings can be large or run the other way; further: the source files actives as falling curves though it sought activators and does not explain the sign; nearly all actives have a fitted effect of over 65% in size
Target sequence (P80244 whole entry, looked up): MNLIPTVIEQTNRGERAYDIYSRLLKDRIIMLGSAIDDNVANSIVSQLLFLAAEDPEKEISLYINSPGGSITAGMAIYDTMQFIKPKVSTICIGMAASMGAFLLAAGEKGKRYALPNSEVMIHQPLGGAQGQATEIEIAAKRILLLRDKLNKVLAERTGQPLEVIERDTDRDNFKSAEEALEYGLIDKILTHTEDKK
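ClpP 10 microg/mL final, pH 8 Tris/KCl buffer with BSA, glycerol, Tween-20; compound pinned in; FRET-FV substrate; RT 20 min; Ex320/Em430; ΔFRET vs ADEP 5.8 microM, DMSO, no enzyme.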
Pin1 inhibitor – blocks the human prolyl isomerase Pin1; hit rate 0.009% among 390,000; AID 504891; Q13526; Pin1 FP peptide displacement, HiFluor488, 10 min; Potency, µM (doses to about 115 µM), usual class: inhibitors; active means well fitted inhibition curve with a large enough effect in the polarisation, with a control signal flat, not every such curve was filed as active; inconclusive means small, poorly fitted or top-dose-only effect, or effect the other way, or a change in a side signal; inactive means no such curve, though single readings can be large or run the other way; the % refers to the polarisation
Target sequence (Q13526 whole entry, looked up): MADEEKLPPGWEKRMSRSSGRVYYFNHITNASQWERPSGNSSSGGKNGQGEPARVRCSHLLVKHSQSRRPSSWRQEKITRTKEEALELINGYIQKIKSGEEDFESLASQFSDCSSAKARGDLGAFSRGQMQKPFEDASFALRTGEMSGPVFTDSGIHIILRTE
Numbers stand for hits; i = inactive; ? = inconclusive; nt = no result given; ! = not active in a repeat; [ ] = remark or other dose. Compounds with a hit are over-represented: about 1.9% of the library has one in this group of screens. Unless noted, the call rests on the fitted dose curve; in most records, active means well fitted curve in the direction sought with a large enough effect; inconclusive means small, poorly fitted or top-dose-only effect, or another doubt; inactive means no such curve, though single readings can be large; an effect the other way counts as inactive or inconclusive.

SMILES	PKM2 activator	IL-2 act	a7 integrin act	USP2a inh	ClpP mod	Pin1 inhibitor
CCOC(=O)c1cnc2c(ccc3ccccc32)c1NCCO	i	i	i	i	28µM	i
CCCCNC(=O)/C(C#N)=C/c1ccc2c(c1)OCCO2	i	i	i	i	25.1µM	i
CCOC(=O)c1c(NC(=O)c2ccn(CC)n2)sc2c1CCCC2	i	i	i	i	25µM	i
COc1ccc(OC)c(NC(=O)c2c(NC(=O)CNCc3ccco3)sc3c2CCC3)c1	i	i	i	i	16µM	i
Cc1cc2n(n1)C(c1ccc3c(c1)OCO3)Nc1c(C)cccc1-2 (stereo not given)	i	i	i	i	i	i
COc1ccc2oc(C(=O)OC(C)C(=O)N3CCC(C)CC3)c(C)c2c1 (stereo not given)	nt	i	i	i	25.1µM	i
CC(=O)NCN1CCN(CNC(C)=O)CC1	i	i	i	i	25µM	i
Oc1ccccc1CNc1ccc(Br)cn1	32µM	i	i	i	3.2µM	i
CCOC(=O)c1oc2cc(C)cc(C)c2c1C	i	i	?	i	i	i
COc1ccc(/C=C(\C)C(=O)NO)cc1	nt	nt	nt	nt	i	nt
CC(C)c1ccccc1NC(=O)Cn1c(/C=C/c2ccccc2)nc2ccccc21	i	i	i	i	nt	i
CCc1nc(N)c(C#N)c(-c2ccc(F)cc2)c1C	i	i	i	i	28.2µM	i
Cc1ccc(S(=O)(=O)N2CCN(c3cnn(C)c(=O)c3Cl)CC2)cc1	20µM	i	i	i	nt	i
O=C(COc1cc2oc(=O)c3c(c2cc1Cl)CCC3)NCC1CCC(C(=O)O)CC1 (stereo not given)	nt	i	?	i	i	i
O=C(Nc1ccc(F)cc1)c1ccc(Cn2nc(N3CCN(c4ccccc4)CC3)ccc2=O)o1	nt	nt	nt	nt	i	i
CCCn1c(/C=C/c2ccccc2)nc2ccccc21	i	i	i	i	13µM!	i
Clc1ccc2[nH]c3c(N4CCC5(CC4)OCCO5)ncnc3c2c1	i	i	i	i	13µM	i
CC(C1=C(CCN(C)C)Cc2ccccc21)c1ccccn1 (stereo not given)	nt	i	i	nt	32µM	?
N#Cc1nc(-c2ccc(Cl)cc2)oc1NCc1cccc2c1OCO2	i	i	i[7.66 µM]	nt	11.2µM	i
Cc1ccc2c(c1)CCC2=O	nt	nt	nt	nt	i	nt
CC(=O)N1c2ccccc2C(=O)C1N1CCN(c2cc(Cl)ccc2C)CC1 (stereo not given)	nt	nt	nt	nt	?	i
Cc1c(NC(=O)COC(=O)c2cc3c4ccccc4n(C)c3s2)c(=O)n(-c2ccccc2)n1C	i	i	i	i	25µM	i
Cc1cccc(C)c1NC(=O)C(c1ccccc1)n1c(=O)c(-c2cc3ccccc3[nH]2)nc2ccccc21 (stereo not given)	nt	i	nt	nt	i	nt
COc1ccc(C(NC(=O)C(C)C)c2c(O)ccc3ccccc23)cc1OC (stereo not given)	i	i	i	i	28µM	i
CCOC(=O)CCSCC(=O)N1N=C(c2cccs2)CC1c1ccc(C)cc1 (stereo not given)	i	i	i	i	28µM	i
SMILES	PKM2 activator	IL-2 act	a7 integrin act	USP2a inh	ClpP mod	Pin1 inhibitor
CCC(C)C(NC(=O)OC(C)(C)C)C(=O)NC1COC2CC(n3cc(C)c(=O)[nH]c3=O)OC12 (stereo not given)	nt	nt	nt	nt	nt	i
C=CCc1cccc(CNc2nc3ccccc3n2CCC)c1O	28.2µM	i	i	i	i	i
Cc1ccc(S(=O)(=O)c2nnn3c2nc(Nc2cccc(C)c2)c2ccccc23)cc1	i	i	i	i	i	i
N#Cc1nc(-c2ccc(Cl)cc2)oc1NCCc1ccccn1	i	i	i	i	32µM	i
COc1ccc([C@H]2[C@H](c3ccccc3)C(=O)N2Cc2ccccc2)cc1COc1ccc(NC(C)=O)cc1	nt	nt	nt	nt	nt	i
COc1ccc(C2c3c(n(C)c4ccccc34)C(=O)N2CC(=O)Nc2ccccc2Cl)cc1 (stereo not given)	nt	nt	nt	nt	?	i
CC(C)=CC(=O)Oc1ccc(C(=O)N(C)c2ccccc2I)cc1	nt	nt	nt	nt	nt	i

Assay outcomes deposited in PubChem BioAssay by National Center for Advancing Translational Sciences (NCATS).
